# Measured values: PubChem BioAssay (NCI)
# This is part of a sample that, as a whole, favours compounds with a hit. Of some 83,000 tested, about 20% had one in any assay.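 For each line, cells grew in 96-well plates with the test compound present at a single concentration for 48 hours.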 Activity calls are given as the source filed them. How the source made its calls: active means growth percent below 10; inactive means the rest.
# Test system: HL-60(TB) leukemia
# Experiment: NCI-60 one-dose screen, 48 h (100 = growth as untreated, 0 = no growth, -100 = all killed)
# Conditions: 10 µM unless noted
row,Compound,growth
1,CC(C)C(=O)c1ccc(Cl)s1,99.9% (inactive)
2,COC(CCP(=O)(c1ccccc1)c1ccccc1)(C(=O)c1ccccc1)c1ccccc1 (stereo not given),7.75% (active)
3,N#Cc1cccc(-c2ccc3c(c2)NC(=O)/C3=C\c2ccc[nH]2)c1,64.8% (inactive)
4,Nc1nc(N)c2c(n1)NC(c1ccccc1)C1CCc3ccccc3C1=N2 (stereo not given),-11.2% (active)
5,CC/C(=C(/c1ccc(O)cc1)c1ccc(OCCN2CCCCC2)cc1)c1ccc(OC)cc1,81.6% (inactive)
6,COc1cc(-c2nc(C(=O)Nc3ccc(C)cc3)nn2-c2ccc(F)c(F)c2)cc(OC)c1OC,100% (inactive)
7,Cc1c2c(cn1Cc1ccccc1)CCc1cn(C)nc1-2,63.4% (inactive)
8,O=C(O)C(Cc1ccccc1)C(=O)O,107% (inactive)
9,CCOC(=O)n1cc(-c2nonc2-c2cn(C)c3ccc(OC)cc23)c2cc(F)ccc21,99.7% (inactive)
10,Nc1nc(Nc2ccccc2SSc2ccccc2Nc2nc(N)nc(-c3cccc(Cl)c3)n2)nc(-c2cccc(Cl)c2)n1,99.3% (inactive)
11,COc1cc2nc(C(=O)N3CCCCC3)cc(Nc3ccccc3)c2cc1OC,96.8% (inactive)
12,Nc1ccc(-c2ccc(-c3ccccc3N)c3[nH]c4ccccc4c23)cc1,5.47% (active)
13,O=c1c(O)cccn1CCCNCCCN(CCCn1cccc(O)c1=O)CCCn1cccc(O)c1=O,120% (inactive)
14,CN(N)c1nc2sc3c(c2c(=O)[nH]1)CCCC3,102% (inactive)
15,CNc1ccc(Br)c2c1C(=O)c1ccccc1C2=O,97.1% (inactive)
16,COC(=O)[C@]12CC[C@@H](C)[C@H](C)[C@@H]1C1=CC[C@@H]3[C@@]4(C)C[C@@H](OC(C)=O)[C@H](OC(C)=O)[C@@](C)(COC(C)=O)[C@@H]4[C@H](O)C[C@@]3(C)[C@]1(C)CC2,-10.2% (active)
17,C#CCOc1ccc2ncnc(N3CCN(C(=O)CCl)CC3)c2c1,73.4% [8.25 µM] (inactive)
18,CNc1nc2c(s1)C(c1cccc(F)c1)CC(=O)N2 (stereo not given),97.5% (inactive)
19,Cc1ccc(C2CC(c3cccc(Nc4ccncc4)c3)=Nc3c(N)nc(N)nc3N2)cc1 (stereo not given),33.7% (inactive)
20,Cn1ccnc1C(=O)/C=C/c1ccccc1,8.05% (active)

row,Compound,growth
1,O=[N+]([O-])c1ccc(Oc2cccc3c(Oc4ccc([N+](=O)[O-])cc4[N+](=O)[O-])cccc23)c([N+](=O)[O-])c1,99.9% (inactive)
2,CN(C)c1ccc(C(=NO)c2ccc(N(C)C)cc2)cc1,25% (inactive)
3,CCOC(=O)CSc1nc2sc3c(c2c(=O)n1-c1ccc([N+](=O)[O-])cc1)CCCCC3,88.4% (inactive)
4,O=C(NCCNc1nccc(-n2ccc3cccnc32)n1)c1ccc(C(F)(F)F)cc1,107% (inactive)
5,CN(C)c1ncnc2c1ncn2C1CCCCO1 (stereo not given),96.3% (inactive)
6,C=CC(=O)Nc1cccc(-c2nc(SC)nc(NCCN3CCOCC3)c2C#N)c1,94.9% (inactive)
7,COc1ccc(-c2cc(C(=O)N=Nc3c(O)[nH]c4ccc(Br)cc34)no2)cc1,95.1% (inactive)
8,CCC1C[N+]2=C(c3cc(OC)c(OC)cc3CC2)c2c1cc1n2CCc2cc(OC)c(OC)cc2-1 (stereo not given),8.26% (active)
9,CC1=NN(c2cccc(S(N)(=O)=O)c2)C(=O)C1,124% (inactive)
10,S=C1SCN(Cc2cccs2)CN1Cc1cccs1,91% (inactive)
11,O=C1/C(=C/c2ccccc2[N+](=O)[O-])COc2ccc(O)c(O)c21,-29.2% (active)
12,CCc1ccc(CCC(=O)Nc2ncc(Cc3ccccc3)s2)o1,-40% (active)
13,Cc1nn(-c2ccc(Cl)cc2)c(=O)n1CCN1CCOCC1,105% (inactive)
14,Cn1cc(-c2noc(-c3cn(C)c4ncccc34)n2)c2cc(Cl)ccc21,80.2% (inactive)
15,CC(=O)c1cc2c(N)c(C(=O)Nc3cccc(F)c3C)sc2nc1C,57.1% (inactive)
16,C=C(C)[C@@H]1CC[C@]2(C(=O)NC3CCCCC3)CC[C@]3(C)[C@H](CC[C@@H]4[C@@]5(C)CCCNC(C)(C)[C@@H]5CC[C@]43C)[C@@H]12,23.7% (inactive)
17,COc1ccc(OC)c2c1[nH]c(=O)c1c3ccccc3cn21,-49.3% (active)
18,CC(=O)Oc1ccc(Cl)cc1CN(C(C)=O)C1CCCCC1,92.8% (inactive)
19,O=C1c2cccc3cccc(c23)C(=O)N1N1C(=O)c2cccc3c(N4CCNCC4)ccc(c23)C1=O,64.7% (inactive)
20,COc1cc2nc(-c3ccc(Cl)cc3)cc(OCCCN3CCCC3)c2cc1OC,32.4% (inactive)
